We go through eleven compounds from PubChem BioAssay (NCI).

Compounds without any hit were thinned out: in the full panel of roughly 83,000, 20% have a hit.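 Testing used 96-well plates and a 48-hour single-concentration exposure. Example: -40 means 40% of the starting cells died.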 A number with no mark means an inactive call. Activity calls are given as the source filed them. The calls were made as follows: active = growth percent below 10; inactive = the rest.

Assay in all cases: NCI-60 one-dose screen, 48 h (100 = growth as untreated, 0 = no growth, -100 = all killed)
One experiment has as its system HT29 colon. The note with it: 10 µM unless noted.
A further experiment deals with SNB-75 CNS. The following applies: 10 µM unless noted.
A further experiment deals with SNB-19 CNS. The note with it: 10 µM unless noted.
In another experiment the test system is U251 CNS. The following applies: 10 µM unless noted.
The test system of the next experiment is PC-3 prostate. The following applies: 10 µM unless noted.
The next experiment concerns SK-MEL-5 melanoma. The following applies: 10 µM unless noted.
In another experiment the test system is UACC-62 melanoma. The following applies: 10 µM unless noted.
The next experiment has as its system SK-MEL-28 melanoma. The note with it: 10 µM.
The test system of the next experiment is SK-MEL-2 melanoma. The following applies: 10 µM unless noted.
Another experiment concerns EKVX NSCLC. The note with it: 10 µM unless noted.
The subject of the next experiment is SN12C renal. The following applies: 10 µM unless noted.
The test system of a further experiment is UO-31 renal. The note with it: 10 µM unless noted.
Another experiment relates to TK-10 renal. The note with it: 10 µM unless noted.
A further experiment has as its system ACHN renal. The following applies: 10 µM unless noted.
Another experiment has as its system CAKI-1 renal. The note with it: 10 µM unless noted.
For a further experiment, the system named is A498 renal. The following applies: 10 µM unless noted.
The next experiment relates to CCRF-CEM leukemia. The following applies: 10 µM unless noted.
Another experiment relates to MOLT-4 leukemia. The note with it: 10 µM unless noted.
The next experiment relates to SR leukemia. The following applies: 10 µM unless noted.
In another experiment the test system is LOX IMVI melanoma. The note with it: 10 µM unless noted.

On to `COc1ccc(C2=Nn3c(NN)nnc3SC2)cc1`, for which the growth with HT29 colon was 83.8%; in the experiment with SNB-75 CNS it was 92.4%; in the experiment with SNB-19 CNS, 104%; with U251 CNS it was 99.7%; with PC-3 prostate, 87.6%; in the experiment with SK-MEL-5 melanoma, 91.5%. Also, the growth is 104% in the experiment with UACC-62 melanoma; 110% with SK-MEL-28 melanoma; 94.4% with SK-MEL-2 melanoma; 118% in the experiment on EKVX NSCLC; 101% in the experiment on SN12C renal; 84.5% in the experiment with UO-31 renal. Besides, the growth with TK-10 renal was 97.5%; in the experiment on ACHN renal, 103%; in the experiment on CAKI-1 renal, 89.7%; in the experiment with A498 renal, 84.6%; in the experiment on CCRF-CEM leukemia, 95.1%; in the experiment with MOLT-4 leukemia, 83%. Further, in the experiment with SR leukemia, the growth was 75.8%.
For `O=S1(=O)N(Cc2ccccc2)[C@@H](Cc2ccccc2)[C@H](O)[C@H](O)[C@H](Cc2ccccc2)N1Cc1ccccc1`, the growth in the experiment on HT29 colon is 6.95% (active); with SNB-75 CNS, 13.3%; in the experiment on SNB-19 CNS, 17%; in the experiment with U251 CNS it was 4.33% (active); with PC-3 prostate, 4.89% (active); in the experiment on SK-MEL-5 melanoma, -1.02% (active). The growth with UACC-62 melanoma is 5.81% (active); in the experiment on LOX IMVI melanoma it was -11.3% (active); in the experiment with SK-MEL-2 melanoma, -5.68% (active); with EKVX NSCLC, -1.3% (active); with SN12C renal, 5.15% (active); in the experiment with TK-10 renal, 60.4%. Further, the growth with ACHN renal is -7.05% (active); with CAKI-1 renal, -19.1% (active); in the experiment on A498 renal, 18.5%; in the experiment with CCRF-CEM leukemia it was 7.73% (active); in the experiment with MOLT-4 leukemia, 5.65% (active); with SR leukemia, 4.45% (active).
For the compound `CCCC(c1nnnn1C1CCCCC1)N1CCN(C(=O)c2ccco2)CC1` (centres undefined), the growth in the experiment on HT29 colon is 27.2%; in the experiment with SNB-75 CNS it was 76.7%; in the experiment on SNB-19 CNS it was 84.5%; in the experiment on U251 CNS, 50.2%; with PC-3 prostate, 54.2%; with SK-MEL-5 melanoma it was 47.1%. The growth is 55.7% in the experiment on UACC-62 melanoma; 65.6% with SK-MEL-28 melanoma; 65.1% with SK-MEL-2 melanoma; 73.6% in the experiment on SN12C renal; 82.3% in the experiment with UO-31 renal; 86.7% in the experiment with TK-10 renal. Also, the growth with ACHN renal was 84.6%; with CAKI-1 renal, 66.4%; with A498 renal it was 44.1%; with CCRF-CEM leukemia, 24.1%; with MOLT-4 leukemia it was 26.9%; in the experiment with SR leukemia, 6.95% (active).
For the compound `CCOc1c(Br)cc(C2C(C(=O)OC)=CN(C)C=C2C(=O)OC)cc1OC`, the growth is 6.47% (active) with HT29 colon; 47.3% in the experiment on SNB-75 CNS; 89% in the experiment on SNB-19 CNS; 51% with U251 CNS; 60.7% in the experiment with PC-3 prostate; 19.6% in the experiment on SK-MEL-5 melanoma. Besides, the growth was 71.3% in the experiment on UACC-62 melanoma; 54.9% in the experiment on LOX IMVI melanoma; 65.7% in the experiment on SK-MEL-2 melanoma; 78% in the experiment on SN12C renal; 38.2% with UO-31 renal; 69.3% in the experiment with TK-10 renal. In addition, the growth in the experiment on ACHN renal is 64.4%; in the experiment on CAKI-1 renal, 75.8%; with CCRF-CEM leukemia, 72.7%; in the experiment with MOLT-4 leukemia, 59.6%; with SR leukemia, 8.75% (active).
With `COc1cccc(-c2nn(C)c3sc(C(=O)NCCN4CCN(c5ccccc5F)CC4)cc23)c1`, the growth in the experiment on HT29 colon was 17%; in the experiment with SNB-75 CNS it was 64.8%; with SNB-19 CNS, 92.4%; in the experiment on U251 CNS it was 59%; in the experiment on PC-3 prostate it was 38.3%; in the experiment on SK-MEL-5 melanoma, -79.6% (active). Also, the growth with UACC-62 melanoma was -72.1% (active); in the experiment with SK-MEL-28 melanoma, -75.2% (active); with SK-MEL-2 melanoma it was 99.4%; with SN12C renal, 60.9%; with UO-31 renal, 65.9%; in the experiment with TK-10 renal, 83.9%. The growth was 85.3% with ACHN renal; 68% with CAKI-1 renal; 39% with A498 renal; 1.87% (active) with CCRF-CEM leukemia; 7.79% (active) in the experiment on MOLT-4 leukemia; -39.5% (active) in the experiment on SR leukemia.
Regarding `O=S1(=O)N(Cc2ccccc2)[C@@H](Cc2ccccc2)C2O[C@H]2[C@H](Cc2ccccc2)N1Cc1ccccc1` (some centres undefined), the growth in the experiment with HT29 colon is 46.7%; in the experiment with SNB-75 CNS it was 46.3%; with SNB-19 CNS, 44.9%; in the experiment with U251 CNS, 41.5%; with PC-3 prostate, 42%; in the experiment on SK-MEL-5 melanoma it was 28.3%. The growth is 40.8% in the experiment on UACC-62 melanoma; 19.6% with LOX IMVI melanoma; 84.1% with SK-MEL-2 melanoma; 24% with EKVX NSCLC; 47.8% in the experiment on SN12C renal; 68.1% in the experiment with UO-31 renal. Further, the growth in the experiment on TK-10 renal was 71%; in the experiment with ACHN renal it was 41.2%; in the experiment with CAKI-1 renal it was 33.8%; in the experiment on A498 renal, 65.4%; in the experiment on CCRF-CEM leukemia it was 29.5%; in the experiment on MOLT-4 leukemia, 35.4%. The growth in the experiment on SR leukemia was 29.6%.
Consider `Cc1ccc2[nH]c(=O)cc(-n3nncc3Cn3c4ccccc4c4ccccc43)c2c1`, for which the growth with HT29 colon was 113%; in the experiment with SNB-75 CNS, 81.2%; with SNB-19 CNS, 97.1%; with U251 CNS, 99.2%; in the experiment on PC-3 prostate, 92.8%; with SK-MEL-5 melanoma, 94.5%. For the same compound, the growth in the experiment with UACC-62 melanoma is 94.9%; with SK-MEL-28 melanoma it was 108%; in the experiment on SK-MEL-2 melanoma, 103%; in the experiment on EKVX NSCLC, 98.2%; with SN12C renal it was 101%; in the experiment with UO-31 renal, 73.7%. Also, the growth was 118% with TK-10 renal; 90% in the experiment on ACHN renal; 85% in the experiment on CAKI-1 renal; 80% in the experiment with A498 renal; 99.5% in the experiment on CCRF-CEM leukemia; 101% in the experiment with MOLT-4 leukemia. In the experiment with SR leukemia, the growth was 103%.
Take `COc1ccc(C2C3=C(COC3=O)N(CCO)c3cc4c(cc32)CCC4)cc1OC` (centres undefined): the growth with HT29 colon was -3.07% (active); with SNB-75 CNS, -28% (active); with SNB-19 CNS, 27.8%; in the experiment with U251 CNS, 20%; in the experiment with PC-3 prostate it was 23.4%; in the experiment on SK-MEL-5 melanoma it was 28%. The growth in the experiment with UACC-62 melanoma was 36.7%; with LOX IMVI melanoma, 44%; with SN12C renal, 38.8%; with UO-31 renal, 42%; in the experiment on TK-10 renal it was 14.1%; with ACHN renal, 47.6%. In addition, the growth in the experiment with CAKI-1 renal is 8.75% (active); with A498 renal it was 29%; with CCRF-CEM leukemia, 18.6%; with MOLT-4 leukemia, 24%; in the experiment with SR leukemia it was 25%.
Turning to `COc1cccc(/C=C/C(=O)c2c(C)nc3ccccc3c2/C=C/c2ccccc2)c1OC`, the growth was 2.64% (active) with HT29 colon; 9.19% (active) with SNB-75 CNS; 36.3% with SNB-19 CNS; 24% in the experiment with U251 CNS; 43.3% with PC-3 prostate; 32.3% in the experiment on SK-MEL-5 melanoma. Further, the growth in the experiment on UACC-62 melanoma is 28.5%; with SK-MEL-28 melanoma, 44.8%; with SK-MEL-2 melanoma, 32.3%; in the experiment with EKVX NSCLC, 50.8%; in the experiment with SN12C renal, 31.1%; in the experiment with UO-31 renal it was 48.8%. The growth is 61.6% with TK-10 renal; 31.4% in the experiment with ACHN renal; 39.2% in the experiment with CAKI-1 renal; 58.1% with A498 renal; 13% in the experiment with CCRF-CEM leukemia; 4.78% (active) with MOLT-4 leukemia.
For the compound `NCCOc1ncccc1/C=C1\c2ccccc2-c2ccc([N+](=O)[O-])cc21`, the growth in the experiment with HT29 colon is -6.91% (active); in the experiment on SNB-75 CNS it was -81.1% (active); in the experiment with SNB-19 CNS, -6.38% (active); with U251 CNS, -75% (active); in the experiment with PC-3 prostate, 3.4% (active); in the experiment on SK-MEL-5 melanoma it was -97.5% (active). Further, the growth with UACC-62 melanoma was -81.5% (active); with SK-MEL-28 melanoma, -22% (active); with SK-MEL-2 melanoma, -21.2% (active); with SN12C renal, -62% (active); in the experiment with UO-31 renal, -99.2% (active); with TK-10 renal, -74.9% (active). Also, the growth is -89.4% (active) in the experiment with ACHN renal; -39.3% (active) with CAKI-1 renal; -89% (active) in the experiment on A498 renal; 8.64% (active) in the experiment with CCRF-CEM leukemia; -3.92% (active) with MOLT-4 leukemia; 1.14% (active) with SR leukemia.
Turning to `O=C1/C=C/[C@@H](O)[C@@H]2C[C@@H](O)C[C@H]2/C=C/CCCCO1`, the growth was 2.63% (active) with HT29 colon; 29.7% in the experiment with SNB-75 CNS; 28.7% with SNB-19 CNS; 39.7% in the experiment with U251 CNS; -17.5% (active) with PC-3 prostate; -93.1% (active) in the experiment on SK-MEL-5 melanoma. Also, the growth is 64.1% in the experiment on UACC-62 melanoma; -8.98% (active) in the experiment with SK-MEL-28 melanoma; 8.85% (active) with SK-MEL-2 melanoma; 20.6% in the experiment with EKVX NSCLC; 45.3% in the experiment with SN12C renal; 8.64% (active) with UO-31 renal. The growth in the experiment with TK-10 renal is 32.1%; in the experiment with ACHN renal, 17.9%; in the experiment with CAKI-1 renal, 18.4%; with A498 renal, -25.5% (active); in the experiment on MOLT-4 leukemia it was 5.39% (active); with SR leukemia, 14.4%.
